This is an account of results in ChEMBL document CHEMBL3988442, “University of Dundee, Small-Polar-MMV Screening Library” (2021).

For some of these results: Potency and affinity values are given separately.

Common to all, as to parameters: scale not given: direction of the effect not stated beside the values
For assay [1], the target named is Protein translocase subunit SecA (Escherichia coli (strain K12)) (UniProt P10408). The assay is described as follows: Assay to Identify E. coli SecA ATPase Inhibitors. It counts as functional. The settings on record: 30 µM.
Sequence of Protein translocase subunit SecA (Escherichia coli (strain K12)) (P10408 whole entry): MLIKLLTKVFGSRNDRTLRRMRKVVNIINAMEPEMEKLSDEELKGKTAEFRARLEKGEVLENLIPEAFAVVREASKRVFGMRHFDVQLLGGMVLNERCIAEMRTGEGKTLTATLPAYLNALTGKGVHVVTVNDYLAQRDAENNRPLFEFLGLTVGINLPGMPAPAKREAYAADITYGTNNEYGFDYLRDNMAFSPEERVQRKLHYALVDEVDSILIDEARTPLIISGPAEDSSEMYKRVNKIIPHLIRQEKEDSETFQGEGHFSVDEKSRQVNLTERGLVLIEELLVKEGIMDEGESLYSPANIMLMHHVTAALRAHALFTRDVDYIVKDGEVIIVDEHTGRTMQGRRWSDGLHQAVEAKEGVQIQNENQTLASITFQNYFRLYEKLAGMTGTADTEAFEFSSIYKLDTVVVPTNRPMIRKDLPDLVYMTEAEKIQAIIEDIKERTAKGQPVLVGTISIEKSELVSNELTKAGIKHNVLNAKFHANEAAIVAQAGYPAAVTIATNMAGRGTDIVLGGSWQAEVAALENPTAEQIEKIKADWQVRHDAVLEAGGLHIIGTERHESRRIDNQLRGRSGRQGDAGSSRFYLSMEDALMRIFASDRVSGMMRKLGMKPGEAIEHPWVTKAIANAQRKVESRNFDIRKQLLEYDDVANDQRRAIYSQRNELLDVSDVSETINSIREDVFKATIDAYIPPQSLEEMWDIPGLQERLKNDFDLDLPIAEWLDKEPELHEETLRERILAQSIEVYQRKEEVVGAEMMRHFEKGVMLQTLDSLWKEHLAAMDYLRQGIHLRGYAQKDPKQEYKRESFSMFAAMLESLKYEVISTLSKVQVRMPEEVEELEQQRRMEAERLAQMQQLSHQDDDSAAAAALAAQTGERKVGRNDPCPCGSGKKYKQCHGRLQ
Assay [2] concerns the target T1, Ubiquitin-activating enzyme e1, putative (Leishmania donovani (strain BPK282A1)) (UniProt E9BSI1).
T1 sequence (whole entry): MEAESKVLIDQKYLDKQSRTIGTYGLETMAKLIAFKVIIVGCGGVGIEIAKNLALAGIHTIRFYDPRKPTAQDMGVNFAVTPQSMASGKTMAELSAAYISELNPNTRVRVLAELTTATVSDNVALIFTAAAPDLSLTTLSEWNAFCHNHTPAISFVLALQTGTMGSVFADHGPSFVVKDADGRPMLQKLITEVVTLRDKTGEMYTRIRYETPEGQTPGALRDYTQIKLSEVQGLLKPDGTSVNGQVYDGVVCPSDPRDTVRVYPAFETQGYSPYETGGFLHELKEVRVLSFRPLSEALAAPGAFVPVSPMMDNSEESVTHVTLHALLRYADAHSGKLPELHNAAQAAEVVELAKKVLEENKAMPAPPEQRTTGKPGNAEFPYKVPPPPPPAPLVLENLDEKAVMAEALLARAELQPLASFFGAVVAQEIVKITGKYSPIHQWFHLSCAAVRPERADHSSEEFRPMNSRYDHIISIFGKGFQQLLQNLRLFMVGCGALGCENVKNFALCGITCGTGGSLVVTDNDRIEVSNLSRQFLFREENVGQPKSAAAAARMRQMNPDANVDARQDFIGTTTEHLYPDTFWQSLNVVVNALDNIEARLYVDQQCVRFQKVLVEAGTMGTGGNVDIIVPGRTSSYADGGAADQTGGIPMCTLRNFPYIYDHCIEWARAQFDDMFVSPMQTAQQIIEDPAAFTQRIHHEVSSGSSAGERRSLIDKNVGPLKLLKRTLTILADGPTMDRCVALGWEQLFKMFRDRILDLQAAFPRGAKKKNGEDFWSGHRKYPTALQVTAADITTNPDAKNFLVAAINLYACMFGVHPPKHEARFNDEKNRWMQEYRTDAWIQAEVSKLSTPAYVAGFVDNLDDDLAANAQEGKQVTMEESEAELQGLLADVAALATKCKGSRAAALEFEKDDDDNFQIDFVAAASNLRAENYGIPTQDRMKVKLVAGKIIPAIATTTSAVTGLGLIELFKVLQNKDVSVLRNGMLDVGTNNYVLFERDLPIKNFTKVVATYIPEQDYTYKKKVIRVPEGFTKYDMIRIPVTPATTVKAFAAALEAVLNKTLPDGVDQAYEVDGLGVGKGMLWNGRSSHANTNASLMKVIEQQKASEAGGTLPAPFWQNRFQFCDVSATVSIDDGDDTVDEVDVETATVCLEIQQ
The assay is described as follows: Leishmania donovani Ubiquitin Activating Enzyme (LdE1). The settings on record: 30 µM. It counts as functional.

The target in assay [3] is AMP-activated protein kinase, AMPK (Homo sapiens) (UniProt P54646+O43741+P54619+Q9UGJ0+Q9Y478+Q13131+Q9UGI9). The assay is described as follows: AMP-dependent Kinase enzyme assay. An in vitro enzyme assay that detects ADP turnover that is directly proportional to AMPK activity. This uses naive AMPK that is activated during the assay with MK-8722. It counts as functional. To be noted: 30 µM.

Assay [4] has as its target Sialic acid-binding Ig-like lectin 9 (Homo sapiens) (UniProt Q9Y336). Description: Hs-Siglec9 ALPHAscreen SOP 20170721. To be noted: 10 µM. On the technique in general: In Alpha technology, singlet oxygen from a donor bead excites a nearby acceptor bead.
Another assay concerns Trypanosoma cruzi. The assay is described as follows: Trypanosoma cruzi phosphomannomutase and mannose-1-phosphate guanylyltransferase assay. It counts as functional. To be noted: 10 µM.
Assay [5] has as its target T2, Arginase-2, mitochondrial (Homo sapiens) (UniProt P78540).
T2 sequence (whole entry): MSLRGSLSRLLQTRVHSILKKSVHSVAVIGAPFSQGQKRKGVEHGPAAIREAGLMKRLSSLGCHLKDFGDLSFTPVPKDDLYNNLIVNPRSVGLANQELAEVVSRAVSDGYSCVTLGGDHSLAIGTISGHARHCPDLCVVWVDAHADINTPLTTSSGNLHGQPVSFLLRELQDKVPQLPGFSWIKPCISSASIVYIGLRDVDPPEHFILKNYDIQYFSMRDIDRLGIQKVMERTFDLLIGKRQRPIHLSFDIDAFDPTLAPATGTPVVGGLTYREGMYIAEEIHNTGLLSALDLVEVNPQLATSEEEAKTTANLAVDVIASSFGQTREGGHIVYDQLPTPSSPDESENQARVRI
The assay is described as follows: in vitro enzyme assay to detect the production of urea directly proportional to the activity of Arginase II. Note: in the data most compounds retested in dose-response had high values. It counts as functional. To be noted: 33.3 µM.

The target of assay [6] is T3, Proteasome subunit beta (Trypanosoma cruzi) (UniProt O96673).
T3 sequence (whole entry): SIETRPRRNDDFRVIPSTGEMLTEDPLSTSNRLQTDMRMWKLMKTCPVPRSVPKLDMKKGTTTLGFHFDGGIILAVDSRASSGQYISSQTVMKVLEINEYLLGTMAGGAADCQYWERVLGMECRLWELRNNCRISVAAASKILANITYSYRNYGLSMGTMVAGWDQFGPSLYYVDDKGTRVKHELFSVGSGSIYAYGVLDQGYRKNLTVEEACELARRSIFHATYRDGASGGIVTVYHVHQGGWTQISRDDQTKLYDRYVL
Description: Trypanosoma cruzi proteasome chymotrypsin-like activity (TcProtChymo) assay. Note: in the data most compounds retested in dose-response had high values. It counts as functional. To be noted: 9.37 µM.

The species named for another assay is Homo sapiens. The assay is described as follows: To identify inhibition of the IFN signalling (Jak-Stat) pathway via expression of an eGFP reporter gene under the control of an IFN-stimulated response element (ISRE) containing MxA promoter. It counts as functional. To be noted: 30 µM. (In general: In a reporter assay the amount or activity of a reporter protein is the signal.)

For assay [7], the target named is T4, Tyrosyl-tRNA synthetase, putative (Trypanosoma cruzi (strain CL Brener)) (UniProt Q4DSP6).
T4 sequence (whole entry): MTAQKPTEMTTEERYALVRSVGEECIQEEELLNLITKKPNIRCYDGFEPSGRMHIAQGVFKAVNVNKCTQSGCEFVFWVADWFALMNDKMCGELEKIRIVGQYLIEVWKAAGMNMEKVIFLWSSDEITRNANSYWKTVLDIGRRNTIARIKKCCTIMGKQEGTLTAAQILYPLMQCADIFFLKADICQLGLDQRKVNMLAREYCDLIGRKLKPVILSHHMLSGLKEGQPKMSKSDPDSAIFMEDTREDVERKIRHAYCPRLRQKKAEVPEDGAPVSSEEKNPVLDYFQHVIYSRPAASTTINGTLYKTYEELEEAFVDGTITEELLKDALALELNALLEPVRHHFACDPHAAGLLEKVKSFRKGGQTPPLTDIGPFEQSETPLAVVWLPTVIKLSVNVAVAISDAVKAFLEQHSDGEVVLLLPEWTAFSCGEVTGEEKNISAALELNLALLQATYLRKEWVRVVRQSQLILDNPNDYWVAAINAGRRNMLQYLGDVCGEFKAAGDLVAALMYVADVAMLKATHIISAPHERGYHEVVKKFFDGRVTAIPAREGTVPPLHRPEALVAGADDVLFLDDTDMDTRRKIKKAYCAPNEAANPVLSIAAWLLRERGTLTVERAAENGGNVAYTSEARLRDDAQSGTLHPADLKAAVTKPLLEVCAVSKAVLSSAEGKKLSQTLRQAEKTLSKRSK
The assay is described as follows: Trypanosoma cruzi tyrosyl tRNA synthetase (TcYRS) _High Tyrosine SOP. Note: in the data most compounds retested in dose-response had high values. It counts as functional. To be noted: 30 µM.

Assay [8] deals with T4, Tyrosyl-tRNA synthetase, putative (Trypanosoma cruzi (strain CL Brener)). The assay is described as follows: Trypanosoma cruzi tyrosyl tRNA synthetase (TcYRS) SOP. It counts as functional. To be noted: 30 µM.
For assay [9], the target named is Chromo domain-containing protein 1 (Saccharomyces cerevisiae (strain ATCC 204508 / S288c) (Baker's yeast)) (UniProt P32657). The assay is described as follows: ScCHD-1 Enzyme Inhibition Assay. Note: in the data most compounds retested in dose-response had high values. It counts as functional. The settings on record: 30 µM.
Sequence of Chromo domain-containing protein 1 (Saccharomyces cerevisiae (strain ATCC 204508 / S288c) (Baker's yeast)) (P32657 whole entry, the tested form may be a part): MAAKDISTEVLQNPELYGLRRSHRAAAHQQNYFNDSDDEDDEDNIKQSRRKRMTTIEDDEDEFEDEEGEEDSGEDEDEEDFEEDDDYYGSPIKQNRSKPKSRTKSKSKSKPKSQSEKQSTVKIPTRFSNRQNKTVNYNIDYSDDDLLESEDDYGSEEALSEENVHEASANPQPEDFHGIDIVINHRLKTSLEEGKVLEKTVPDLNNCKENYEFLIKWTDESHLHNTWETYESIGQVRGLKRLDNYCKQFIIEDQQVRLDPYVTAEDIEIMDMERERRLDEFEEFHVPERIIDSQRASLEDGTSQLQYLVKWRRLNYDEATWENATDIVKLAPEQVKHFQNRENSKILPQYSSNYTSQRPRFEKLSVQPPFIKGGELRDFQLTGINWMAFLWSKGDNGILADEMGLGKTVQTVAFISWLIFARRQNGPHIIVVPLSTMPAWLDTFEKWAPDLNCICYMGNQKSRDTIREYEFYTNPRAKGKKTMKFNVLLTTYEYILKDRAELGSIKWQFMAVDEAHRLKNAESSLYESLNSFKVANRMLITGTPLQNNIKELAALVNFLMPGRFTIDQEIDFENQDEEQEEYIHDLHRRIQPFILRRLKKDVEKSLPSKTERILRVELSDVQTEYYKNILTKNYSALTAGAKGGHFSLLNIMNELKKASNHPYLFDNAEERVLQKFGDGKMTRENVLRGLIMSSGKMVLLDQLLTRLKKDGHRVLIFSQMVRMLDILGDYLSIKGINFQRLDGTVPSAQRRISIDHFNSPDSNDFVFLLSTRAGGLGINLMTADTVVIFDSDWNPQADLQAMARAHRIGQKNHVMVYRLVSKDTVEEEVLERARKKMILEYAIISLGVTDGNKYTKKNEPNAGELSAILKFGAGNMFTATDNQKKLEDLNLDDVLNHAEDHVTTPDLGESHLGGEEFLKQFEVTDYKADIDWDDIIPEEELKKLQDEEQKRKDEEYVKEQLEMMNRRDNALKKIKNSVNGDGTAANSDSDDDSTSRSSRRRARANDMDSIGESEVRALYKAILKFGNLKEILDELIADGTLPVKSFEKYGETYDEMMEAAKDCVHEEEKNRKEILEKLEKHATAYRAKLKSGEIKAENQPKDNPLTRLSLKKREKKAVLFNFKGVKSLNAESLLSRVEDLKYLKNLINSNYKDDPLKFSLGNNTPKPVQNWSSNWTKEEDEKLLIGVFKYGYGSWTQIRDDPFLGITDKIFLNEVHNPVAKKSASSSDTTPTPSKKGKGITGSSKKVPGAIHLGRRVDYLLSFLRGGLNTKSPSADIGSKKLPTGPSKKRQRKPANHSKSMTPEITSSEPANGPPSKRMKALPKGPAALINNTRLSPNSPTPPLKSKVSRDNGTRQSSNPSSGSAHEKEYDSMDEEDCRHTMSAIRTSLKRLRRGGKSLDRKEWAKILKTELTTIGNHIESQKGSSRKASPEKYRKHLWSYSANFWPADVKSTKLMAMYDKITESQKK

Sequence of Sialic acid-binding Ig-like lectin 9 (Homo sapiens) (Q9Y336 whole entry): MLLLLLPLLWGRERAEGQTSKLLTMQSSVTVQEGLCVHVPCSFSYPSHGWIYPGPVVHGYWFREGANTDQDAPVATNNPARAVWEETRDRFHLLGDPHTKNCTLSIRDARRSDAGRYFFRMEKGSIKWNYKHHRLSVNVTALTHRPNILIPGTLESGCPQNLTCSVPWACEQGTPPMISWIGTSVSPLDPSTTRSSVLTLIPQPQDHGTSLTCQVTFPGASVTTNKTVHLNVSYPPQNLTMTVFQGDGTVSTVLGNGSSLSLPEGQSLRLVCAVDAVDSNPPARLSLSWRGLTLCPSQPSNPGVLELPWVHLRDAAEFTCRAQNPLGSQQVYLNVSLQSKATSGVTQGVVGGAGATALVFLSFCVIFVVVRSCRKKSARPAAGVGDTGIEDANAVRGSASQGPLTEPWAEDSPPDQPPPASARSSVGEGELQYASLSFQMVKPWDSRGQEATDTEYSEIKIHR

As to `O=C(NCCN1CCC(c2cccs2)CC1)Nc1cccs1`, the Percent Effect in [1] was -5.82%; in assay [2] it was 0%; in assay [3], -3.98%; in assay [4], 20.2%; in the assay with Trypanosoma cruzi, 4.7%; in [5] it was 1.36%. In addition, the Percent Effect in assay [6] is 14.6%; in the assay listed under Homo sapiens, 10.4%; in assay [7], 12.9%; in assay [8], 17.5%; in [9] it was -2.26%.
For the compound `Cn1ccnc1CNC(=O)N(CCCO)C1CCCc2ccccc21` (stereo unspecified), the Percent Effect in [1] was -2.21%; in assay [2] it was 5.26%; in [3] it was -1.41%; in [4] it was -4.25%; in the assay on Trypanosoma cruzi, 2.43%; in assay [5] it was -3.55%. Besides, the Percent Effect in assay [6] was -3.36%; in the assay filed under Homo sapiens, 8.36%; in [7], 2.13%; in assay [8] it was 10.4%; in assay [9] it was -9.5%.
For `COc1ccc(C)cc1CN1CCCC1Cn1nc(C)nc1C` (stereo unspecified), the Percent Effect is -5.51% in assay [1]; -3.8% in [2]; -7.49% in assay [3]; 4.01% in assay [4]; 2.97% in the assay with Trypanosoma cruzi; -0.645% in assay [5]. For the same compound, the Percent Effect is 16.6% in assay [6]; 46.5% in the assay filed under Homo sapiens; 8.33% in [7]; 12.7% in assay [8]; -26.7% in assay [9].
Consider `N#CC1(C(=O)N2CCN(Cc3cscn3)CC2)CCCC1`, for which the Percent Effect in [1] was -4.16%; in assay [2], 10.1%; in assay [3], -7.12%; in [4] it was -4.28%; with Trypanosoma cruzi, -8.78%; in assay [5], 2.66%. Besides, the Percent Effect in [6] was 3.19%; in the assay listed under Homo sapiens it was 29.4%; in assay [7] it was 0.493%; in assay [8], 1.27%; in assay [9] it was -7.41%.
In the case of `COCCN1CCC(CNC(=O)c2cc(C)cc(C)c2)C1` (stereo unspecified), the Percent Effect in [1] is -6.49%; in assay [2], 10.5%; in assay [3], -7.62%; in assay [4] it was 15.5%; with Trypanosoma cruzi it was 6.26%; in assay [5] it was -1.8%. Further, the Percent Effect in [6] was 8.88%; in the assay listed under Homo sapiens, -10.5%; in [7], 6.4%; in [8], 13.6%; in assay [9], -4.84%.
In the case of `Cc1cccc(OCCC(=O)N2CCCN(CC(N)=O)CC2)c1C`, the Percent Effect in assay [1] was -3.47%; in [2], 17.7%; in [3] it was -7.09%; in [4], 14.1%; in the assay with Trypanosoma cruzi, 1.6%; in assay [5] it was -3.42%. For the same compound, the Percent Effect in assay [6] was 4.34%; in the assay filed under Homo sapiens it was -12.7%; in assay [7], 1.48%; in assay [8] it was 16.5%; in assay [9], -5.52%.
On to `CN(CC(=O)N1CCC(C(O)c2ccccc2)CC1)c1cnccn1` (stereo unspecified), for which the Percent Effect is -0.515% in [1]; 10.8% in assay [2]; -0.406% in [3]; 9.65% in [4]; -0.279% with Trypanosoma cruzi; -2.77% in [5]. The Percent Effect is 8.62% in assay [6]; 13.4% in the assay filed under Homo sapiens; 5.94% in assay [7]; 23.2% in assay [8]; -7.9% in [9].
Consider `CC(=O)N1CCN(C(=O)C2SCCc3sccc32)CC1` (stereo unspecified), for which the Percent Effect in assay [1] is -7.67%; in [2], 0%; in [3] it was -1.92%; in assay [4], 7.24%; in the assay on Trypanosoma cruzi, -2.15%; in [5], -0.833%. Also, the Percent Effect is 2.11% in assay [6]; 6.62% in the assay filed under Homo sapiens; 3.96% in assay [7]; -1.22% in assay [8]; 0.658% in [9].
Consider `Cc1cnc(N2CC3(CCN(C(=O)c4ccoc4)C3)C2)nc1`, for which the Percent Effect in [1] was -4.42%; in assay [2], 5.2%; in assay [3], 2.7%; in assay [4], 2.78%; in the assay on Trypanosoma cruzi it was -3.64%; in [5], -30.3%. Moreover, the Percent Effect in [6] is 15%; in the assay filed under Homo sapiens, 1.13%; in assay [7], 0%; in assay [8] it was 1.24%; in assay [9], -4.73%.
Take `Cc1cccc(CN2C[C@@H]3COC[C@]3(COc3ccc(C#N)cn3)C2)n1`: the Percent Effect in [1] was -2.98%; in [2], -8.22%; in assay [3] it was -1.47%; in assay [4], 2.28%; in the assay with Trypanosoma cruzi, 10.1%; in [5], -1.2%. Moreover, the Percent Effect was 3.34% in assay [6]; 4.74% in the assay filed under Homo sapiens; 0% in [7]; 8.64% in assay [8]; -0.121% in assay [9].
For the compound `Cc1ccc2c(c1)OCCCC2NCc1nnc2n1CCCCC2` (stereo unspecified), the Percent Effect in [1] was -3.75%; in [2], 2.7%; in assay [3], -4.22%; in [4], 17.1%; with Trypanosoma cruzi, 5.57%; in [5] it was 2.23%. Moreover, the Percent Effect in [6] was 0.772%; in the assay filed under Homo sapiens, -5.39%; in [7], -15.1%; in assay [8], 6.17%; in assay [9], -11.7%.
